Reference: PubChem BioAssay (Tox21)
Results filed as inconclusive are left out. A call without a number means that no potency is given here. Some structures have more than one record in an assay (separate samples or runs), and their calls can disagree. Activity calls are given as the source filed them. Calls come from the whole dose curve; as a rule, active = well fitted activation curve with a large enough effect in the repeat runs; inconclusive = weak or mixed curves; inactive = flat fitted curve, though single readings scatter.
Potency is the fitted concentration of half-maximal effect.

Assay: A CellTox Green Cytotoxicity Assay to monitor cytotoxicity in HepG2 cells - 16 hour (AID 1224876); note: nearly all actives have a fitted effect of over 45% in size
Conditions: CellTox Green fluorescence; series mostly up to 76.8 µM; cytotoxicity increase: at the top concentration
Description: National Center for Advancing Translational Sciences [NCATS]
NIH Chemical Genomics Center [NCGC]
U.S. Environmental Protection Agency [EPA]
National Institutes of Environmental Health Sciences [NIEHS]
National Toxicology Program [NTP]
Cell-based models are critical for drug discovery. Determining the natural cytotoxic effects resulting from test compounds is an essential research activity. A CellTox Green Cytotoxicity Assay to monitor cytotoxicity in real time of continues cell culture during 40 hours of the compound treatment was used to screen Tox21 10K library compounds in HepG2 cells. CellTox Green Cytotoxicity Assay is a nonlytic, homogeneous, biofluorescent method to measure cytotoxicity in cell culture after experimental manipulation. The assay system uses a proprietary asymmetric cyanine dye that is excluded from viable cells but preferentially stains the dead cell's DNA. […] Viable cells produce no appreciable increases in fluorescence. Therefore, the fluorescence signal produced by the binding interaction with dead cell DNA is proportional to cytotoxicity.
The mixture of HepG2 cell suspension and reagents were dispensed at 600cells/6 ul/well in 1536-well tissue culture treated black solid bottom plates using a Multidrop dispenser. After the assay plates were incubated at a 37 C/5% CO2 incubator for 5 hours, 23 nL of compounds dissolved in DMSO, positive and negative controls was transferred to the assay plate by a pintool work station. The plates were incubated at 37 C for 40 hours. The fluorescence intensity were measured at 0h, 8h, 16h, 24h, 32h and 40h time points using ViewLux plate reader during compound treatment.
For `COc1cc(-c2ccc(N)c(OC)c2)ccc1N`, the Potency was “inactive”. For `Nc1cc(Cl)cc(Cl)c1`, the Potency was “inactive”. With `Nc1ncc([N+](=O)[O-])s1` the Potency was “inactive”. In the case of `CCNc1nc(Cl)nc(NC(C)C)n1`, the Potency is reported as “inactive”. In the case of `O=P1(NCCCl)OCCCN1CCCl` (stereo not given), the Potency is reported as “inactive”. With `COc1nc(NC(C)C)nc(NC(C)C)n1` the Potency was “inactive”. In the case of `ClC(Cl)c1ccccc1`, the Potency is reported as “inactive”. In the case of `O=C(O)C1C(C(=O)O)C2(Cl)C(Cl)=C(Cl)C1(Cl)C2(Cl)Cl` (stereo not given), the Potency is reported as “inactive”. For `CNC(=O)O/N=C/C(C)(C)S(C)=O` (stereo not given), the Potency was “inactive”. With `CC(C)(C)C(=O)CCl` the Potency was “inactive”. With `O=[N+]([O-])c1cc([As](=O)(O)O)ccc1O` the Potency was “inactive”. In the case of `COP(=S)(OC)SCN1C(=O)c2ccccc2C1=O`, the Potency is reported as “inactive”. In the case of `Cc1cccc(N)c1`, the Potency is reported as “inactive”. With `Cc1ccccc1N` the Potency was “inactive”. For `CC[N+](=O)[O-]`, the Potency was “inactive”. With `C=CCN=C=S` the Potency was “inactive”. For `O=[N+]([O-])c1ccc(Cl)cc1`, the Potency was “inactive”. For `FC(F)(F)c1ccc(Cl)cc1`, the Potency was “inactive”. In the case of `Cc1cc(O)ccc1Cl`, the Potency is reported as “inactive”. In the case of `O=C/C=C/c1ccccc1`, the Potency is reported as “inactive”. For `C=CC(=O)OCCCCCC(C)C`, the Potency was “inactive”. For `Cl/C=C/Cl`, the Potency was “inactive”. For `CCOC(=O)CC(SP(=O)(OC)OC)C(=O)OCC` (stereo not given), the Potency was “inactive”. For `CNC(=O)O/N=C(\SC)C(=O)N(C)C`, the Potency was “inactive”. For `ClCCOCCCl`, the Potency was “inactive”. In the case of `COP(=S)(OC)Oc1ccc(SC)c(C)c1`, the Potency is reported as “inactive”. For `CNC(=O)O/N=C/C(C)(C)S(C)(=O)=O`, the Potency was “inactive”. With `NNc1ccccc1` the Potency was “inactive”. In the case of `OCc1ccco1`, the Potency is reported as “inactive”. In the case of `Cc1cccc(C)c1NC(=O)CN1CCCC1=O`, the Potency is reported as “inactive”. For `O=C(O)Cc1ccccc1`, the Potency was “inactive”. For `Oc1c(Br)cc(Br)cc1Br`, the Potency was “inactive”. For `Cc1cccc(N)c1C`, the Potency was “inactive”. For `Sc1ccccc1`, the Potency was “inactive”. In the case of `C[C@H]1C(=O)O[C@@H]2CCN3CC=C(COC(=O)[C@](C)(O)[C@]1(C)O)[C@H]23`, the Potency is reported as “inactive”. With `CN(C)NC(=O)CCC(=O)O` the Potency was “inactive”. With `C[C@]12CC[C@H](O)CC1=CC[C@@H]1[C@@H]2CC[C@]2(C)C(=O)CC[C@@H]12` the Potency was “inactive”. With `CC(C)c1cccc(C(C)C)c1O` the Potency was 43.6 µM (active) and inactive. For `Cc1cc(Cl)ccc1OC(C)C(=O)O` (stereo not given), the “cytotoxicity increase” value was 1.21% (inactive). With `CCCOC(=O)c1ccccc1C(=O)OCCC` the Potency was “inactive”.
